Assay results as given in PubChem BioAssay (NCI).
The panel holds about 79,000 compounds, 15% with a hit somewhere; the sample as a whole holds those more often. Activity calls are given as the source filed them. No stated cut-off is given here; in the data, active means growth inhibition above about 70%; inactive means the rest.

Key:
[1] = NCI Yeast Anticancer Drug Screen. Data for the rad50 strain (AID 155);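 further: 0% = growth of vehicle-only cultures of the same strain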; settings: S. cerevisiae rad50 strain growth inhibition; at 50.0 µM; stronger effect = higher value
How it was run: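 Relative growth inhibition (compound vs vehicle) was measured in yeast with a defined repair-gene alteration.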

[2] = NCI Yeast Anticancer Drug Screen. Data for the mec2-1 strain (AID 157); settings: S. cerevisiae mec2-1 strain, at 50.0 µM, stronger effect = higher value
How it was run: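 Cells of the genetically defined mec2-1 yeast strain are incubated with test compound. Inhibition of growth is calculated against vehicle-treated controls.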

[3] = NCI Yeast Anticancer Drug Screen. Data for the sgs1 mgt1 strain (AID 161);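 further: 0% = growth of cultures given vehicle only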; settings: S. cerevisiae sgs1 mgt1 strain, at 50.0 µM, stronger effect = higher value
How it was run: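 Read-out: growth inhibition vs vehicle controls. Cells: mutant yeast strain deficient in DNA damage repair.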

[4] = NCI Yeast Anticancer Drug Screen. Data for the cln2 rad14 strain (AID 165);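 further: 0% = growth equal to vehicle treated cultures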; settings: S. cerevisiae cln2 rad14 strain, at 50.0 µM, stronger effect = higher value
How it was run: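 The screen exposed genetically defined yeast (cln2 rad14) to test compounds and scored growth inhibition relative to vehicle-treated controls.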

[5] = NCI Yeast Anticancer Drug Screen. Data for the bub3 strain (AID 167); settings: S. cerevisiae bub3 mutant strain, at 50.0 µM, stronger effect = higher value
How it was run: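 Screening used yeast with an engineered genetic alteration affecting cell cycle control. Compound-exposed cultures were compared with vehicle cultures, and reduced growth was taken as inhibition.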

[6] = NCI Yeast Anticancer Drug Screen. Data for the mlh1 rad18 strain (AID 175); settings: S. cerevisiae mlh1 rad18 strain growth inhibition; at 50.0 µM; stronger effect = higher value
How it was run: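 Compound-treated yeast growth, normalised to vehicle controls. Strain bears defined DNA repair mutations.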

Measured: growth inhibition

CC(C)=CCN1c2ccccc2NC(=O)CC1C (stereo unspecified)
inactive: [1] -24.1% | [2] -66.7% | [3] -6.55% | [4] 4.5% | [5] -10.9% | [6] -14.9%

O=C(Nc1ccc(Cl)cc1)/C(Cc1cccc[n+]1[O-])=N\Nc1ccc([N+](=O)[O-])cc1[N+](=O)[O-]
inactive: [1] -19.4% | [2] -17% | [3] -6.2% | [4] -7.15% | [5] -26.6% | [6] -20.2%

c1ccc2c(c1)CSc1ccccc1-2
inactive: [1] 9.8% | [2] -8.9% | [3] -6.4% | [4] -12.2% | [5] 7% | [6] -3.65%

COC(=O)C1=C(O)/C(=C\c2ccccc2)NC1=O
inactive: [1] 9.35% | [2] -11.3% | [3] -12.9% | [4] -40.4% | [5] -17.8% | [6] -5.7%

CCN(CC)CCc1c2c(nc3ccccc13)C(=O)c1cccnc1C2=O
active: [1] 84.3% | [3] 84% | [4] 74.4% | [5] 79.2%
inactive: [2] 66.3% | [6] -21.5%

CCOC(=O)C#Cc1ccc(C#CC(=O)OCC)cc1
inactive: [1] -0.5% | [2] 19.4% | [3] 6.45% | [4] -2.95% | [5] 1.95% | [6] 51%

CCOC(=O)C1=C(C)N(Cc2ccccc2)C2(O)C1=CC(=O)C(Cl)=C2Cl (stereo unspecified)
inactive: [2] 45.5% | [3] 46.8% | [4] 54.9% | [5] 49.5% | [6] 42.4%
active: [1] 72.8%

Nc1nnnn1C1CCCCC1
inactive: [1] 9.3% | [2] 3.8% | [3] -4.65% | [4] -8.65% | [5] -11.3% | [6] 20.9%

CCOc1ccc(/C=C2N=C(/C=C/c3ccccc3)OC\2=O)cc1
inactive: [1] 19% | [2] 14.8% | [3] 19.1% | [4] 16.6% | [5] 3.2% | [6] 3.75%

CO[C@@H]1[C@@H](OC2OC(C)C(OC3CC(C)(O)C(OC(=O)CC(C)C)C(C)O3)C(N(C)C)C2O)[C@@H](CC=O)C[C@@H](C)C(=O)/C=C/C2O[C@H]2C[C@@H](C)OC(=O)C[C@H]1OC(C)=O (stereo partly specified)
inactive: [1] 4.1% | [2] -22.6% | [3] 4.75% | [4] 8.95% | [5] -14.3% | [6] 17.3%

O=[N+]([O-])c1cccc(C=NC23CC4CC(CC(C4)C2)C3)c1
inactive: [1] -2.15% | [2] 7.45% | [3] -29.6% | [4] 28.7% | [5] 30.1% | [6] -4.15%

CC[N+](C)(C)CCOP(=O)(c1ccccc1)c1ccccc1
inactive: [1] 2.4% | [2] 6.35% | [3] -15.1% | [4] 4.6% | [5] -2.2% | [6] 9.5%

O=C1ON(c2ccccc2)C(c2ccc(OCc3ccccc3)cc2)N1c1ccccc1 (stereo unspecified)
inactive: [1] 42.6% | [2] 14% | [3] 11.8% | [4] 4.35% | [5] 27.5% | [6] 26.8%

O=C(CCc1ccco1)CCc1ccco1
inactive: [1] 7.6% | [2] -3.35% | [3] 5.45% | [4] -9.05% | [5] -3.5% | [6] -0.6%

O=C(OCC1OC(OCc2ccccc2)C(OC(=O)c2ccccc2)C1OC(=O)c1ccccc1)c1ccccc1 (stereo unspecified)
inactive: [1] -10.2% | [2] -6.1% | [3] -2.4% | [4] -3% | [5] -13.5% | [6] -24.1%

CC(=O)NC1=NCC(CSc2nc3ccccc3s2)S1 (stereo unspecified)
inactive: [1] -8.45% | [2] -14.3% | [3] 5.65% | [4] -26.2% | [5] 9.7% | [6] 4.3%

CCCCCCCCCCCCCCCCOCC(O)CO (stereo unspecified)
inactive: [1] -8.55% | [2] -29.2% | [3] 1.25% | [4] -5.65% | [5] -17.1% | [6] -56.9%

c1cc2c3c(cc4c(c3c1)CCCC4)CC2
inactive: [1] -6.95% | [2] -20.9% | [3] -12.9% | [4] -23.6% | [5] 5.45% | [6] -4.75%

CCC(=O)C(C)C1(C(=O)OC)NC(=S)NC(=O)C1C#N (stereo unspecified)
inactive: [1] 5.4% | [2] -4.75% | [3] -15.8% | [4] -6.4% | [5] -22.1% | [6] -6.1%

N#CNC(=O)c1ccc(Cl)cc1
inactive: [1] -2.8% | [2] -12.5% | [3] -11.1% | [4] -21.4% | [5] -14.4% | [6] -0.4%

O=C1C=C(Nc2cccnc2)c2ccccc2C1=O
inactive: [1] 9.5% | [2] -7.2% | [3] 0.4% | [4] 8.5% | [5] 19.6% | [6] 8.8%
